A selection: hits, their analogues and other compounds. The true share with any hit is near 1.8%.
Exocytosis inh = LAMP-1 surface exposure blockers, TALL-104 cells – cell-based, flow cytometry, MLPCN library, primary screen; TALL-104 LAMP-1 surface exposure; cells stimulated with thapsigargin and PMA; inhibition, % at 10 µM; 0.66% of 360,000 active; AID 651702, 2012;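 active means inhibition above about 55%, limit read from the data; inconclusive means no clear call, values can overlap the other calls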
NPR1 activator = GC-A stimulated cGMP production enhancers – HEK293 GC-A cells, cGMP TR-FRET, EC30 ANP, primary screen | Atrial natriuretic peptide receptor 1 (Homo sapiens), P16066 | 0% at EC30 ANP, 100% saturating ANP | activation, % at 10 µM | 0.14% of 370,000 active | AID 1671463, 2021; in the data active means activation above about 40%
GC-B act = human GC-B receptor activators, primary screen, HEK293 GC-B cells, cGMP TR-FRET, EC30 CNP. 0.11% of 370,000 active. activation, % at 10 µM. AID 1920062, 2024. Atrial natriuretic peptide receptor 2 (Homo sapiens), P20594. 0% at EC30 CNP, 100% saturating CNP;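 active means activation at 10 µM reaching about 35% in either raw or pattern-adjusted values, limit read from the data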
Myeloid diff 2 = induction of myeloid progenitor differentiation, primary screen, cell-based, flow cytometry, MLPCN library | ER-HoxA9 myeloid progenitors, lysozyme-GFP differentiation | calls only at 10 µM | 1% of 360,000 active;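 active means normalized GFP-positive differentiation at or above the plate's own cutoff, the solvent-only control mean plus 3 SD; inconclusive means no clear call, values can overlap the other calls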;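 further: cells exposed to compound for four days before flow analysis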
Myeloid diff CP1 = inducers of myeloid progenitor differentiation, confirmation, cell-based, GFP/Mac1 flow cytometry, cherry pick 01; ER-HoxA9 myeloid progenitors, GFP/Mac1 double-positive flow; calls only; shares compounds with Myeloid diff 2; 2% of 2,300 active;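 active means share of green or green-and-red cells above 9 and 9% in run 1 or 4 and 3% in run 2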
GFP autofluor = compound fluorescence in myeloid differentiation counter-screen; shares compounds with Myeloid diff 2; ER-HoxA9 myeloid progenitors, no estrogen, GFP autofluorescence flow cytometry; vehicle wells 0%, positive control 100%; fluorescence response, % (test concentration not listed); 7.4% of 2,300 active; AID 651707;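 active means over 5% cells positive for green fluorescent reporter, or over 2% positive for both it and APC stain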;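 further: range taken on the double positive population between DMSO and positive control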
An asterisk follows results filed as active; i = inactive; ? = inconclusive; nt = not tested or not shown; + = active, no number.

SMILES | Exocytosis inh | NPR1 activator | GC-B act | Myeloid diff 2 | Myeloid diff CP1 | GFP autofluor
O=C(NCc1cccnc1)NC1(C(F)(F)F)Oc2ccccc2O1 | 2.1 | -4.2 | 3.7 | + | i | 0.0
Nc1cccc2[nH]c(=O)c3ccccc3c12 | 23.3 | -1.2 | -2.1 | i | nt | nt
CCN(CC)C(=O)CN1C(=O)c2cccc3cccc1c23 | -7.1 | 5.1 | 1.4 | i | nt | nt
O=C(O)Cc1sc(Nc2cccc3ccccc23)nc1-c1ccc(F)cc1 | 2.8 | 1.0 | -1.9 | i | nt | nt
CCC[C@H]1CC(=O)C=C(c2ccc(OC)cc2)ON1C(=O)OC(C)(C)C | 0.1 | -1.4 | 1.4 | i | i | 0.0
CCCCNC(=O)C[C@@H]1C(=O)N(Cc2ccc(OC)cc2)/C2=C/CCCCC[C@@]21C(=O)OCC | nt | 1.6 | 5.9 | nt | nt | nt
O=C(NCCc1c[nH]c2ccccc12)c1ccc([N+](=O)[O-])o1 | 2.9 | 0.8 | -2.4 | + | i | 1.1
c1ccc(-c2cc3c(N4CCN(c5ccccc5)CC4)ncnc3s2)cc1 | -1.1 | 1.4 | -1.9 | i | nt | nt
OC(CNCC1CCCO1)Cn1c2ccc(Cl)cc2c2cc(Cl)ccc21 (stereo not given) | 54.3 | -25.4 | -16.0 | i | nt | nt
Cc1cccc(Nc2ncccc2C(=O)NCc2cccs2)c1C | -1.3 | -0.4 | -7.7 | i | i | 0.0
N#CCCN(C(=O)COc1ccc(C#N)cc1)c1ccc(F)cc1 | -13.7 | -1.0 | -1.0 | i | i | 0.4
CC(=O)NCCNc1nc2cc(-c3ccc(Cl)cc3C)sc2c(=O)n1C | -3.5 | 12.1 | -1.2 | i | nt | nt
Cc1[nH]c2c(C)cccc2c1CCNC(=O)c1ccc2c(c1[N+](=O)[O-])C(=O)c1ccccc1C2=O | -4.1 | 2.4 | -0.6 | i | nt | nt
COC(=O)[C@@]12CCCCC=C1N(CCc1ccc(Cl)cc1)C(=O)[C@H]2CC(=O)NCc1cccc(C(F)(F)F)c1 | nt | 0.8 | 0.6 | nt | nt | nt
CCCCCSc1nncc(=O)[nH]1 | 0.0 | 0.1 | 3.9 | + | i | 0.7
COc1cc(C)nc(NS(=O)(=O)c2ccc(C)cc2)n1 | 0.0 | 1.9 | 1.6 | i | i | 0.0
Cc1c(C(=O)N(C)C2CCCCC2)sc2ncnc(N3CCN(c4ccccc4)CC3)c12 | 16.7 | -0.3 | 4.4 | i | nt | nt
CC(=O)NC/C(C)=N\Nc1ccc([N+](=O)[O-])cc1 | -2.1 | 0.1 | -1.0 | + | i | 49.4*
Fc1cccc(Cc2c(-c3ccccc3)nc3c4ccccc4ccn23)c1 | -3.8 | 11.0 | 8.6 | i | nt | nt
CC1(C)C2CCC1(C)C(SC(=N)N)C2 (stereo not given) | -0.4 | -4.9 | -3.8 | i | i | 0.0
COc1cc(S(=O)(=O)N(Cc2ccco2)C2CCCC2)ccc1-n1cnnn1 | -1.4 | -1.6 | -7.5 | i | nt | nt
C[C@]1(C(=O)NCCCNc2ncc(C(F)(F)F)cc2Cl)C=C[C@@H](Cc2ccccc2)N1C(=O)c1ccccc1 | -1.7 | nt | nt | i | i | 0.0
COc1ccc(-c2cc(NC=O)c3ncc(-c4ccc(C(C)=O)cc4)n3c2)cc1OC | 2.4 | 15.1 | 26.0 | nt | nt | nt
CCOC(=O)c1cnc2c(C)cccc2c1NCCc1ccc(OC)c(OC)c1 | -2.4 | 0.8 | -6.1 | i | nt | nt
COc1ccccc1-n1c(CCC(=O)O)ccc1-c1ccccc1 | -3.0 | 0.7 | 0.3 | i | nt | nt
Cn1c(=O)oc2cc(S(=O)(=O)N3CCCC(C(=O)NCc4cccs4)C3)ccc21 (stereo not given) | 0.6 | -3.5 | 0.6 | i | i | 0.2
C=C(C)COc1ccc2c(C)c(CC(=O)OC)c(=O)oc2c1C | -16.9 | nt | nt | i | i | 1.0
